Experimental data from PubChem BioAssay AID1159580 (chemical genetic matrix, 2015).
Screen size: about 5,500 compounds; about 2,000 (36%) were called active. Inconclusive results (about 18%) are left out. No stated cut-off is given here; in the data, active means normalized growth mostly below about 0.91 (no sharp cut-off); inconclusive means no clear call, values can overlap the other calls; inactive means mostly above about 0.92. This is one part of the list.

Assay: chemical genetic growth profiling, strain panel (AID 1159580);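 further: tested at 20 µM; growth read once vehicle control cultures reached saturation at 30 °C; 1 = growth at the plate median or of vehicle wells; lower values mean less growth of the strain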
Conditions: growth OD

Measured: normalized growth

CC[n+]1c(-c2ccccc2)c2cc(N)ccc2c2ccc(N)cc21
inactive: S. cerevisiae deletion strains, locus YKL160W, strain elf1, hits give low values 0.973 | S. cerevisiae deletion strains, locus YKR001C, strain vps1, hits give low values 0.929 | S. cerevisiae deletion strains, locus YKR026C, strain gcn3, hits give low values 0.955 | S. cerevisiae deletion strains, locus YKR091W, strain srl3, hits give low values 0.97 | S. cerevisiae deletion strains, locus YLL001W, strain dnm1, hits give low values 0.95 | S. cerevisiae deletion strains, locus YLL026W, hits give low values 0.97 | S. cerevisiae deletion strains, locus YLL041C, strain sdh2, hits give low values 0.972 | S. cerevisiae deletion strains, locus YLR027C, strain aat2, hits give low values 0.979 | S. cerevisiae deletion strains, locus YLR039C, strain RIC1, hits give low values 0.771 | S. cerevisiae deletion strains, locus YLR102C, strain apc9, hits give low values 0.942 | S. cerevisiae deletion strains, locus YLR221C, strain rsa3, hits give low values 0.936 | S. cerevisiae deletion strains, locus YLR258W, strain gsy2, hits give low values 0.968 | S. cerevisiae deletion strains, locus YLR262C, strain YPT6 (second series), hits give low values 1.01 | S. cerevisiae deletion strains, locus YLR262C, strain YPT6, hits give low values 0.755 | S. cerevisiae deletion strains, locus YLR342W, strain FKS1 (second series), hits give low values 0.86 | S. cerevisiae deletion strains, locus YLR342W, strain FKS1, hits give low values 0.987 | S. cerevisiae deletion strains, locus YLR357W, strain rsc2, hits give low values 1.04 | S. cerevisiae deletion strains, locus YLR370C, strain arc18, hits give low values 0.955 | S. cerevisiae deletion strains, locus YLR371W, strain rom2, hits give low values 0.917 | S. cerevisiae deletion strains, locus YLR384C, strain iki3, hits give low values 0.966 | S. cerevisiae deletion strains, locus YLR418C, strain cdc73, hits give low values 0.881 | S. cerevisiae deletion strains, locus YML120C, strain ndi1, hits give low values 0.96 | S. cerevisiae deletion strains, locus YMR058W, strain fet3, hits give low values 0.973 | S. cerevisiae deletion strains, locus YMR125W, strain sto1, hits give low values 0.98 | S. cerevisiae deletion strains, locus YMR129W, hits give low values 0.969 | S. cerevisiae deletion strains, locus YMR231W, strain pep5, hits give low values 0.986 | S. cerevisiae deletion strains, locus YMR307W, strain GAS1, hits give low values 0.714 | S. cerevisiae deletion strains, locus YNL153C, strain GIM3, hits give low values 0.888 | S. cerevisiae deletion strains, locus YNL183C, strain NPR1, hits give low values 0.878 | S. cerevisiae deletion strains, locus YNL209W, strain ssb2, hits give low values 0.96 | S. cerevisiae deletion strains, locus YNL322C, strain KRE1 (second series), hits give low values 0.919 | S. cerevisiae deletion strains, locus YNR049C, strain mso1, hits give low values 0.962 | S. cerevisiae deletion strains, locus YOL006C, strain TOP1, hits give low values 0.64 | S. cerevisiae deletion strains, locus YOL012C, strain htz1 0.55 | S. cerevisiae deletion strains, locus YOR070C, strain gyp1, hits give low values 0.967 | S. cerevisiae deletion strains, locus YOR080W, strain dia2, hits give low values 0.988 | S. cerevisiae deletion strains, locus YOR083W, strain WHI5, hits give low values 0.948 | S. cerevisiae deletion strains, locus YOR106W, strain vam3, hits give low values 0.966 | S. cerevisiae deletion strains, locus YOR136W, strain idh2, hits give low values 0.964 | S. cerevisiae deletion strains, locus YOR231W, strain MKK1, hits give low values 0.898 | S. cerevisiae deletion strains, locus YOR265W, strain rbl2, hits give low values 0.974 | S. cerevisiae deletion strains, locus YOR270C, strain vph1, hits give low values 0.856 | S. cerevisiae deletion strains, locus YOR290C, strain snf2, hits give low values 0.937 | S. cerevisiae deletion strains, locus YOR316C, strain cot1, hits give low values 0.933 | S. cerevisiae deletion strains, locus YPL051W, strain arl3, hits give low values 0.989 | S. cerevisiae deletion strains, locus YPL055C, strain LGE1, hits give low values 0.89 | S. cerevisiae deletion strains, locus YPL078C, strain atp4, hits give low values 1.02 | S. cerevisiae deletion strains, locus YPL106C, strain sse1, hits give low values 0.913 | S. cerevisiae deletion strains, locus YPL240C, strain hsp82, hits give low values 0.97 | S. cerevisiae deletion strains, locus YPL256C, strain CLN2, hits give low values 0.855
active: S. cerevisiae deletion strains, locus YJR075W, strain HOC1, hits give low values 0.665 | S. cerevisiae deletion strains, locus YKL009W, strain mrt4, hits give low values 0.867 | S. cerevisiae deletion strains, locus YKL068W, hits give low values 0.881 | S. cerevisiae deletion strains, locus YKL085W, strain MDH1 (second series), hits give low values 0.882 | S. cerevisiae deletion strains, locus YKL085W, strain MDH1, hits give low values 0.882 | S. cerevisiae deletion strains, locus YKL190W, strain CNB1, hits give low values 0.857 | S. cerevisiae deletion strains, locus YLR058C, strain SHM2, hits give low values 0.847 | S. cerevisiae deletion strains, locus YLR113W, strain HOG1, hits give low values 0.831 | S. cerevisiae deletion strains, locus YLR268W, strain sec22, hits give low values 0.777 | S. cerevisiae deletion strains, locus YLR320W, strain mms22, hits give low values 0.872 | S. cerevisiae deletion strains, locus YLR330W, strain CHS5, hits give low values 0.886 | S. cerevisiae deletion strains, locus YML016C, strain PPZ1, hits give low values 0.885 | S. cerevisiae deletion strains, locus YML032C, strain rad52, hits give low values 0.425 | S. cerevisiae deletion strains, locus YML124C, strain tub3, hits give low values 0.932 | S. cerevisiae deletion strains, locus YMR078C, strain ctf18, hits give low values 0.814 | S. cerevisiae deletion strains, locus YMR205C, strain PFK2, hits give low values 0.831 | S. cerevisiae deletion strains, locus YMR223W, strain ubp8, hits give low values 0.825 | S. cerevisiae deletion strains, locus YNL067W, strain RPL9B, hits give low values 0.805 | S. cerevisiae deletion strains, locus YNL071W, strain lat1, hits give low values 0.868 | S. cerevisiae deletion strains, locus YNL233W, strain BNI4, hits give low values 0.841 | S. cerevisiae deletion strains, locus YNL248C, strain rpa49, hits give low values 0.858 | S. cerevisiae deletion strains, locus YNL250W, strain rad50, hits give low values 0.662 | S. cerevisiae deletion strains, locus YNL271C, strain bni1, hits give low values 0.909 | S. cerevisiae deletion strains, locus YNL298W, strain CLA4, hits give low values 0.881 | S. cerevisiae deletion strains, locus YNL307C, strain MCK1, hits give low values 0.855 | S. cerevisiae deletion strains, locus YNR052C, strain pop2, hits give low values 0.885 | S. cerevisiae deletion strains, locus YOL147C, strain pex11, hits give low values 0.898 | S. cerevisiae deletion strains, locus YOR001W, strain rrp6, hits give low values 0.857 | S. cerevisiae deletion strains, locus YOR061W, strain CKA2, hits give low values 0.876 | S. cerevisiae deletion strains, locus YOR069W, strain VPS5, hits give low values 0.891 | S. cerevisiae deletion strains, locus YOR144C, strain elg1, hits give low values 0.906 | S. cerevisiae deletion strains, locus YOR184W, strain ser1, hits give low values 0.73 | S. cerevisiae deletion strains, locus YPR119W, strain clb2, hits give low values 0.925 | S. cerevisiae deletion strains, locus YPR141C, strain kar3, hits give low values 0.886 | S. cerevisiae deletion strains, locus YPR163C, strain tif3, hits give low values 0.781 | S. cerevisiae deletion strains, locus YPR167C, strain met16, hits give low values 0.864 | S. cerevisiae deletion strains, strain wtn01, hits give low values 0.795 | S. cerevisiae strains, strain wild type, hits give low values 0.854
